Assay results taken from PubChem BioAssay (Tox21).
Results filed as inconclusive are left out. A call without a number means that no potency is given here. Activity calls are given as the source filed them. Calls come from the whole dose curve; as a rule, active = well fitted cell-killing curve with a large enough effect in the repeat runs; inconclusive = weak or mixed curves, or effect the other way; inactive = flat fitted curve, though single readings scatter.

assay: qHTS RealTime-Glo MT Cell Viability Assay in HEK293 cells - 0 hour (AID 1224880); settings: RealTime-Glo luminescence; series mostly up to 76.8 µM; activity change, negative = cytotoxicity: at the top concentration; note: nearly all actives have a fitted effect of over 45% in size; for activity change, negative = cytotoxicity: top concentration of the series differs between compounds
In short: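 Nonlytic bioluminescent viability monitoring. HEK293 at 600 cells/well with reagent; 5 h settle; compound transfer by pintool; plates held at 37 C and read at set time points.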
Potency is the fitted concentration of half-maximal effect.

SMILES | activity change, negative = cytotoxicity | Potency
O=[N+]([O-])c1ccc(O)c([N+](=O)[O-])c1 | -2.75% (inactive) | 
C=C(C)C(=O)OCC1CO1 (stereo not given) |  | inactive
c1ccc(P(c2ccccc2)c2ccccc2)cc1 |  | inactive
Clc1nc(Cl)nc(Cl)n1 |  | inactive
CCC(C)(c1ccc(O)cc1)c1ccc(O)cc1 |  | inactive
Nc1cccnc1 |  | inactive
CCCCCc1cc(O)cc(O)c1 |  | inactive
CN(C)C(=O)Nc1ccc(Cl)cc1 |  | inactive
Oc1cc(Cl)ccc1Cl |  | inactive
Oc1c(Cl)c(Cl)c(Cl)c(Cl)c1Cl |  | inactive
S=C1NCCN1 |  | inactive
Cc1ccc(N)c(N)c1 |  | inactive
CC(C)(C)c1ccccc1O |  | inactive
Nc1ccncc1 |  | inactive
O=Cc1ccco1 |  | inactive
Cc1ccc2c(c1N)C(=O)c1ccccc1C2=O |  | inactive
CCOc1cc(Oc2ccc(C(F)(F)F)cc2Cl)ccc1[N+](=O)[O-] |  | inactive
ClC1C(Cl)C(Cl)C(Cl)C(Cl)C1Cl (stereo not given) |  | inactive
CC(C)NC(C)C |  | inactive
O=C(Nc1ccc(Br)cc1)c1cc(Br)cc(Br)c1O |  | 24.5 µM (active)
CC(C)=CC1C(C(=O)OCc2coc(Cc3ccccc3)c2)C1(C)C (stereo not given) |  | inactive
Cc1cccc(N)c1N |  | inactive
CN(C)c1ccc(C(=O)c2ccc(N(C)C)cc2)cc1 |  | inactive
C#C[C@]1(O)CC[C@H]2[C@@H]3CCC4=CC(=O)CC[C@]4(C)[C@H]3CC[C@@]21C |  | inactive
CC(C)C(=O)OCC(C)(C)C(OC(=O)C(C)C)C(C)C (stereo not given) |  | inactive
Cc1ccc(OP(=O)(Oc2ccc(C)cc2)Oc2ccc(C)cc2)cc1 |  | inactive
CCOC(=S)S |  | inactive
CC(C)(OOC(C)(C)c1ccccc1)c1ccccc1 |  | inactive
CC(C)Oc1cc(-n2nc(C(C)(C)C)oc2=O)c(Cl)cc1Cl |  | inactive
NCc1cccnc1 |  | inactive
